HTT aggregate – reduces HttQ103-GFP aggregates in PC12 cells; actives 1.1% (n = 220,000); Potency, µM (top dose mostly 46.1 µM), for inactives: top-dose activity change, negative = inhibition, hits mostly inhibitors; PC12 HttQ103-GFP aggregates, Acumen cytometry, 40 h; active = well fitted curve in the direction sought with a large enough effect; inconclusive = small, poorly fitted or top-dose-only effect, or another doubt; inactive = no such curve, though single readings can be large; an effect the other way counts as inactive or inconclusive; note: potency is the fitted concentration of half-maximal effect; % is set by controls: 0 for no effect and ±100 for the full control effect; nearly all actives have a fitted effect of over 60% in size
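Multiplexed with ATP-based cell death, this channel scores GFP aggregates in PC12 cells expressing inducible HTTex1-Q103-GFP. Induction used 100 nM tebufenozide; compounds were tested in concentration series.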
PNC inhibitor – perinucleolar compartment assembly inhibition; actives 3.1% (n = 140,000); PC3M PTB-GFP, PNC prevalence imaging, 16 h; hits give low values; activity change (PNC), negative = inhibition, % at 10 µM; AID 2417;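 active = readout at or below -70, meaning at least 70% loss of cells showing the perinucleolar compartment, a nuclear body marking cancer cells; inconclusive = readout between -30 and a set limit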;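 note: plate controls were DMSO wells for no effect and camptothecin positive control wells for full effect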
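Compounds are pinned in duplicate onto adhered PC3M cells stably expressing GFP-tagged PTB and incubated 16 h at 37 C. Cells are then fixed, nuclei stained with Hoechst, and PNC-positive cells counted.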
HTT ATP protect – Huntington cell model cytoprotection by ATP luminescence; AID 1471; actives 0.14% (n = 230,000); Potency, µM (top dose mostly 56.4 µM), without a hit: cytoprotection (ATP increase), actives largely listed as activators; PC12 HTT-Q103 induced, cytoprotection, ATP luminescence, 40 h; active = well fitted curve in the direction sought with a large enough effect; inconclusive = small, poorly fitted or top-dose-only effect, or another doubt; inactive = no such curve, though single readings can be large; an effect the other way counts as inactive or inconclusive; note: potency is the fitted concentration of half-maximal effect; % of control where 0% means no effect; nearly all actives have a fitted effect of over 45% in size
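Quantitative HTS on tebufenozide-induced (100 nM) PC12 cells expressing HTTQ103 exon 1–GFP; compounds tested as a concentration series; survival measured via cellular ATP.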
GoLoco inh red – inhibitors of human Gai1-RGS12 GoLoco interaction (red fluorophore); P63096; Gai1:RGS12 GoLoco peptide FP, rhodamine, 10 min; Potency, µM (doses to about 61.6 µM), for the others: top-dose activity, negative = inhibition, most hits filed as inhibitors; actives 0.44% (n = 230,000); AID 880; active = well fitted inhibition curve with a large enough effect, not every such curve was filed as active; inactive = no such curve, though single readings can be large or run the other way; note: potency is the fitted concentration of half-maximal effect; % is set by controls: 0 for no effect and ±100 for the full control effect; nearly all actives have a fitted effect of over 30% in size
ALDH1A1 inh – inhibitors of human aldehyde dehydrogenase 1A1 | P00352 | Purified ALDH1A1, NADH fluorescence, propionaldehyde substrate | Potency, µM (doses to about 75.3 µM), inactives show at the top dose activity, negative = inhibition, actives largely listed as inhibitors | actives 7.3% (n = 220,000);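 note: potency is the fitted concentration of half-maximal effect; plate controls were no enzyme wells and a reference inhibitor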
HPGD block – HPGD (human) dehydrogenase inhibition | P15428 | purified HPGD, NADH fluorescence kinetic, PGE2 substrate | Potency, µM, for the others: at the top dose activity change, negative = inhibition, usual class: inhibitors | actives 4.3% (n = 150,000); note: potency is the fitted concentration of half-maximal effect; % is set by controls: 0 for no effect and ±100 for the full control effect
Target sequence (P15428 whole entry, looked up): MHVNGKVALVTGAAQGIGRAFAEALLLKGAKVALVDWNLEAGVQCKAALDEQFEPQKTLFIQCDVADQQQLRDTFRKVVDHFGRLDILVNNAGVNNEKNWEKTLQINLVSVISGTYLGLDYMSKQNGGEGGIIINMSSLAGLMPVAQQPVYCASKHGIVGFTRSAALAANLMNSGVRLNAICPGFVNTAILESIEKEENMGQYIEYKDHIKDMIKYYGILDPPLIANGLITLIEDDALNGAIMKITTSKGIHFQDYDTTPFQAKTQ
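20 nM HPGD preincubated 15 min at room temperature with compound in 50 mM Tris-HCl pH 8, 0.01% Tween 20. Started with 1 mM NAD+ and 30 uM prostaglandin E2; NADH fluorescence (360/450 nm) read 5 times over 30-s intervals, last minus first.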
* marks the source's active call; other numbers are inactive results; ? = inconclusive; / = no result shown; [ ] = dose if it differs, or a comment. Sampled rows, rich in hits. Any-hit rate of the full collection: about 11%. Unless noted, calls come from the whole dose curve; as a rule, active = well fitted inhibition curve with a large enough effect (not every such curve was filed as active); inconclusive = small, poorly fitted or top-dose-only effect, or another doubt; inactive = no such curve, though single readings can be large or run the other way.

SMILES	HTT aggregate	PNC inhibitor	HTT ATP protect	GoLoco inh red	ALDH1A1 inh	HPGD block
COc1cccc(NC(=O)COC(=O)CNS(=O)(=O)c2c(F)cccc2F)c1	-14%	178	18%[10 µM]	22%	-14%	-15%
O=c1cc(-c2cccc(F)c2)[nH]c2ccc(Cl)cc12	/	/	-219%[96.6 µM]	44%[88.7 µM]	?	-7%
Cc1cc2n(n1)SC(Nc1ccccc1)N2 (stereo not drawn)	19%	58	-11%	-1%	25µM*	-15%
CC1(C)CC(=O)C(C(c2ccco2)C2C(=O)CC(C)(C)CC2=O)C(=O)C1	19%	-19	8%[10 µM]	4%	?	7.9µM*
O=C(O)c1ccc(NS(=O)(=O)c2ccsc2C(=O)O)cc1	/	/	-33%	10%	8%	-13%
Cn1c(=O)c(=O)n(C)c2cc(S(=O)(=O)Nc3ccc4c(c3)OCCO4)ccc21	-16%	?	-6%[1.9 µM]	-3%	-2%	25µM*
COc1cccc(-c2noc(N)c2C#N)c1	11µM*	-22	-11%	106%	-12%	?
CC(C)C1=CC2=CCC3[C@@](C)(CCC[C@@]3(C)C(=O)O)C2CC1 (stereo partly drawn)	/	/	/	-6%	-12%	-7%
c1ccc(-c2nc(C3CCCCC3)no2)cc1	-12%	-7	-6%	-1%	3%	-1%
COc1cccc(C2NC(=S)NC3=C2CCc2ccccc23)c1 (stereo not drawn)	29%	12	-9%[10 µM]	/	0.22µM*	/
CCCCN1C(=O)C(NC(C)=O)c2cc(Br)ccc21 (stereo not drawn)	-7%	-11	-12%	9%	0.18µM*	-10%
CCc1nc(SCc2cc(Cl)ccc2OC)n[nH]1	-8%	17	-35%[0.074 µM]	-6%	-3%	13µM*
O=C(COc1ccc(-n2ccnc2)cc1)Nc1cccc(Cl)c1	-5%	/	-33%	-8%	-4%	/
CCCc1cc(=O)c2c(O)cccc2o1	12%[9.22 µM]	/	-7%[10 µM]	4%	-11%	/
Cc1ccc(C2C(C#N)=C(N)SC(N)=C2C#N)cc1	10%	-26	-19%[10 µM]	107%	22µM*	-16%
CCN1C(=O)/C(=C\c2cn(-c3ccccc3)nc2-c2cccnc2)SC1=S	14%	/	-9%	8%	1%	/
CCc1c(O)nc(SCC(=O)Nc2ccccc2C)[nH]c1=O	-1%	?	-1%	-5%	-1%	-3%
CCCCn1c(=O)[nH]c(=O)c2c1nc(-c1ccccc1F)n2Cc1ccccc1	?	/	-165%	10%	?	/
O=C(CN(Cc1ccc(Cl)c(Cl)c1)S(=O)(=O)c1ccccc1)N/N=C\c1ccc2c(c1)OCO2	?	17	-68%	5%	-9%	?
O=C(Nc1ccccc1C(F)(F)F)Nc1cccc2ccccc12	13%	-6	2%	-6%	-1%	-23%
S=C1NCCc2ccc(Cl)cc2C1c1ccccc1Cl (stereo not drawn)	-21%	-100*	?	7%	13%	-5%
O=C(CSc1nnc(-c2cccs2)n1-c1ccccc1)Nc1ccccc1	?	-8	-15%	-1%	-1%	-14%
Cc1cccc(NC(=S)N(CCN(C)C)Cc2cc3cccc(C)c3[nH]c2=O)c1	2%	-100*	15%[10 µM]	2%	1%	-3%
COc1ccc(C(=O)C(OC(=O)CNC(=O)c2ccco2)c2ccccc2)cc1 (stereo not drawn)	-9%	7	0%	-6%	20µM*	-9%
CC(OC(=O)c1oc2ccccc2c1CSC1CCCCC1)C(=O)NC(N)=O (stereo not drawn)	?	6	-44%[10 µM]	-1%	2µM*	-17%
O=C(COc1ccc([N+](=O)[O-])cc1)NCCC1=CCCCC1	-6%	-14	-4%[10 µM]	2%	10µM*	-11%
O=C(Nc1cc(S(=O)(=O)Nc2ccc(Cl)cc2)ccc1N1CCCCC1)c1ccc(F)cc1	-19%	?	-9%[10 µM]	1%	28µM*	?
